For part of these data: Entries with a potency or affinity are not part of this list. Active and inactive are the calls of the source.
Key:
[1] = Ebola virus entry assay, green channel fluorescence
[2] = Ebola virus entry assay, blue channel fluorescence
[3] = Ebola virus entry assay, reporter ratio channel; AC50: Channel type: primary unless noted; outcome: Channel type: primary unless noted
[4] = Ebola virus entry assay, blue channel (ratio component)
[5] = Ebola virus entry reporter assay, green channel fluorescence
[6] = Ebola virus entry cell assay, ratio channel

Measured: outcome

COC(=O)C1=C(C)NC(C)=C(C(=O)OC(C)C)C1c1cccc2nonc12 (configuration not stated)
inactive: all assays above

CNCCc1ccccn1
inactive: all assays above

O[C@@H]1CO[C@H]2[C@@H]1OC[C@@H]2O
inactive: all assays above

Cn1c(=O)c2c(ncn2CC(O)CO)n(C)c1=O (configuration not stated)
inactive: all assays above

C[C@@H](O)[C@H]1C(=O)N2C(C(=O)O)=C(S[C@@H]3CN[C@H](C(=O)N(C)C)C3)[C@H](C)[C@H]12
inactive: all assays above

Cn1cnc([N+](=O)[O-])c1Sc1ncnc2nc[nH]c12
inactive: all assays above

CCOC(=O)[C@H](CCc1ccccc1)N[C@@H](C)C(=O)N1[C@H](C(=O)O)C[C@@H]2CCC[C@@H]21
inactive: all assays above

CC(C)[N+](C)(CCOC(=O)C1c2ccccc2Oc2ccccc21)C(C)C
inactive: all assays above

NC(=O)N1c2ccccc2CC(=O)c2ccccc21
inactive: all assays above

CC1=NS(=O)(=O)c2cc(Cl)ccc2N1
inactive: all assays above

CC(=O)N[C@@H](CS)C(=O)O
inactive: all assays above

C1N2CN3CN1CN(C2)C3
inactive: all assays above

CNS(=O)(=O)Cc1ccc2[nH]cc(CCN(C)C)c2c1
inactive: all assays above

O=C(O)COCCN1CCN(C(c2ccccc2)c2ccc(Cl)cc2)CC1 (configuration not stated)
inactive: all assays above

CCCCc1ncc(/C=C(\Cc2cccs2)C(=O)O)n1Cc1ccc(C(=O)O)cc1
inactive: all assays above

O=C1NC(c2ccccc2)(c2ccccc2)C(=O)N1COP(=O)(O)O
inactive: all assays above

COc1cc(C(=O)NCc2ccc(OCCN(C)C)cc2)cc(OC)c1OC
inactive: all assays above

COC(=O)[C@@H]1CC2=CC(=O)CC[C@]2(C)[C@@]23O[C@@H]2C[C@@]2(C)[C@@H](CC[C@@]24CCC(=O)O4)[C@H]13
inactive: all assays above

OCCN1C[C@H](O)[C@@H](O)[C@H](O)[C@H]1CO
inactive: all assays above

CO/N=C(\C(=O)N[C@@H]1C(=O)N2C(C(=O)O)=C(CSc3nc(=O)c(O)nn3C)CS[C@H]12)c1csc(N)n1
inactive: all assays above

CCCCc1nc(Cl)c(CO)n1Cc1ccc(-c2ccccc2-c2nn[nH]n2)cc1
inactive: all assays above

NCCC(O)(P(=O)(O)O)P(=O)(O)O
inactive: all assays above

CCOC(=O)[C@H](CCc1ccccc1)N[C@@H](C)C(=O)N1Cc2ccccc2C[C@H]1C(=O)O
inactive: all assays above

CC(C)Nc1cccnc1N1CCN(C(=O)c2cc3cc(NS(C)(=O)=O)ccc3[nH]2)CC1
inactive: all assays above

CCCCS(=O)(=O)N[C@@H](Cc1ccc(OCCCCC2CCNCC2)cc1)C(=O)O
inactive: all assays above

O=C1NC(=O)C(c2ccccc2)(c2ccccc2)N1
inactive: all assays above

O=C(C1CCCCC1)N1CC(=O)N2CCc3ccccc3C2C1 (configuration not stated)
inactive: all assays above

CS(=O)(=O)OCCCCOS(C)(=O)=O
inactive: all assays above

C[C@@H]1C[C@H]2[C@@H]3CCC4=CC(=O)C=C[C@]4(C)[C@@]3(F)[C@@H](O)C[C@]2(C)[C@@]1(O)C(=O)CO
inactive: all assays above

O=c1[nH]cnc2c1ncn2[C@H]1CC[C@@H](CO)O1
inactive: all assays above

N[C@@H](C(=O)N[C@@H]1C(=O)N2C(C(=O)O)=C(Cl)CS[C@H]12)c1ccccc1
inactive: all assays above

CC1(C)NC(=O)N(c2ccc([N+](=O)[O-])c(C(F)(F)F)c2)C1=O
inactive: all assays above

O=NN(CCCl)C(=O)NC1CCCCC1
inactive: all assays above

CCN(C)C(=O)Oc1cccc([C@H](C)N(C)C)c1
inactive: all assays above

COc1cc(Cc2cnc(N)nc2N)cc(OC)c1OC
inactive: all assays above

CCOc1ccccc1OCCN[C@H](C)Cc1ccc(OC)c(S(N)(=O)=O)c1
inactive: all assays above

CC(C)n1c(/C=C/[C@@H](O)C[C@@H](O)CC(=O)O)c(-c2ccc(F)cc2)c2ccccc21
inactive: all assays above

Cc1[nH]cnc1CN1CCc2c(c3ccccc3n2C)C1=O
inactive: all assays above

O=C1OCCN1/N=C/c1ccc([N+](=O)[O-])o1
inactive: all assays above

O=C(OC1C[C@H]2CC[C@@H](C1)[N+]21CCCC1)C(O)(c1ccccc1)c1ccccc1 (some centres not stated)
inactive: all assays above

NC12CC3CC(CC(C3)C1)C2
inactive: all assays above

O=C(O)c1cn(C2CC2)c2cc(N3CCNCC3)c(F)cc2c1=O
inactive: all assays above

OC(Cn1cncn1)(Cn1cncn1)c1ccc(F)cc1F
inactive: all assays above

CC(C)(C(=O)O)c1ccc(C(O)CCCN2CCC(C(O)(c3ccccc3)c3ccccc3)CC2)cc1 (configuration not stated)
inactive: all assays above

COc1ccccc1OCC(O)CN1CCN(CC(=O)Nc2c(C)cccc2C)CC1 (configuration not stated)
inactive: all assays above

O=C(c1ccccc1)c1ccc2n1CCC2C(=O)O (configuration not stated)
inactive: all assays above

CC1(C)S[C@@H]2[C@H](NC(=O)[C@H](N)c3ccccc3)C(=O)N2[C@H]1C(=O)O
inactive: all assays above

O=C1CCC(N2C(=O)c3ccccc3C2=O)C(=O)N1 (configuration not stated)
inactive: all assays above

O=C(O)CCNC(=O)c1ccc(N=Nc2ccc(O)c(C(=O)O)c2)cc1
inactive: all assays above

CCOC(=O)c1ncn2c1CN(C)C(=O)c1cc(F)ccc1-2
inactive: all assays above

CCCc1cc(=O)[nH]c(=S)[nH]1
inactive: all assays above

O=C(O)CCCc1ccccc1
inactive: all assays above

CCCNC(=O)NS(=O)(=O)c1ccc(Cl)cc1
inactive: all assays above

O=NN(CCCl)C(=O)NCCCl
inactive: all assays above

CC[C@@H](CO)NCCN[C@@H](CC)CO
inactive: all assays above

Cc1cccc(Nc2ccccc2C(=O)O)c1C
inactive: all assays above

O=P(O)(O)C(O)(Cc1cccnc1)P(=O)(O)O
inactive: all assays above

CCN(CC)CCNC(=O)c1cc(Cl)c(N)cc1OC
inactive: all assays above

NS(=O)(=O)c1cc2c(cc1C(F)(F)F)NCNS2(=O)=O
inactive: all assays above

NC(=O)c1cn(Cc2c(F)cccc2F)nn1
inactive: all assays above

CCCCNC(=O)NS(=O)(=O)c1ccc(C)cc1
inactive: all assays above

CCC1(c2ccccc2)C(=O)NCNC1=O
inactive: all assays above

Source: PubChem BioAssay (NCATS)
